# PubChem BioAssay (NCATS)
# Records with an inconclusive call do not appear. Where a call stands in place of a potency, no number is given. A number with no mark means an inactive call. Active and inactive are the calls of the source. Calls come from the whole dose curve; as a rule, active = well fitted curve in the direction sought with a large enough effect; inconclusive = small, poorly fitted or top-dose-only effect, or another doubt; inactive = no such curve, though single readings can be large; an effect the other way counts as inactive or inconclusive.
# Columns and labels:
# [1] = target: Rap guanine nucleotide exchange factor 3 (Homo sapiens) (UniProt O95398); test: Confirmatory qHTS for antagonist of cAMP-regulated guanine nucleotide exchange factor 3 (EPAC1) (AID 1645880); note: nearly all actives have a fitted effect of over 55% in size; note: potency is the fitted concentration of half-maximal effect
# How it was run: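 Nucleotide exchange uses 100 nM EPAC1, 250 nM RAP1B-BODIPY-GDP and 50 uM GDP, with compounds in a concentration-titration series. After 5 min at room temperature, fluorescence (480 nm ex/540 nm em) is read every 5 min for 30 min. Data are normalized to control ATA and DMSO.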
# [2] = target: Rap guanine nucleotide exchange factor 3 (Homo sapiens) (UniProt O95398); test: Confirmatory qHTS for agonist of cAMP-regulated guanine nucleotide exchange factor 3 (EPAC1) (AID 1645881); note: nearly all actives have a fitted effect of over 75% in size; note: potency is the fitted concentration of half-maximal effect;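 for activation: EPAC1 catalysed release of BODIPY-GDP from Rap1B seen as fluorescence loss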
# [3] = target: Rap guanine nucleotide exchange factor 4 (Homo sapiens) (UniProt Q8WZA2); test: Confirmatory qHTS for agonist of cAMP-regulated guanine nucleotide exchange factor 4 (EPAC2) (AID 1645884);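 note: nucleotide exchange releases bodipy-GDP from Rap1 and this lowers its fluorescence; nearly all actives have a fitted effect of over 65% in size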; note: potency is the fitted concentration of half-maximal effect
# [4] = target: Rap guanine nucleotide exchange factor 4 (Homo sapiens) (UniProt Q8WZA2); test: Confirmatory qHTS for antagonist of cAMP-regulated guanine nucleotide exchange factor 4 (EPAC2) (AID 1645885); note: nearly all actives have a fitted effect of over 25% in size; note: potency is the fitted concentration of half-maximal effect
# [5] = target: Rap guanine nucleotide exchange factor 3 (Homo sapiens) (UniProt O95398); test: Counterscreen qHTS for antagonist of cAMP-regulated guanine nucleotide exchange factor 3 (EPAC1) (AID 1645888);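 note: fluorescence loss as bound BODIPY-GDP is released from Rap1B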
# How it was run: (§1)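 Rap1B–BODIPY-GDP (250 nM) with 50 uM GDP; compounds pin-transferred to 9.74 nM–152 uM final (activator) or from 7.32 nM upwards (inhibitor). Fluorescence Ex/Em 480/540 nm read at 5 and 30 min, then after adding cAMP or buffer, at room temperature.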
# [6] = target: Rap guanine nucleotide exchange factor 3 (Homo sapiens) (UniProt O95398); test: Counterscreen qHTS for agonist of cAMP-regulated guanine nucleotide exchange factor 3 (EPAC1) (AID 1645889); note: nearly all actives have a fitted effect of over 40% in size; note: potency is the fitted concentration of half-maximal effect
# How it was run: as §1
# Sequence of Rap guanine nucleotide exchange factor 4 (Homo sapiens) (Q8WZA2 whole entry, looked up): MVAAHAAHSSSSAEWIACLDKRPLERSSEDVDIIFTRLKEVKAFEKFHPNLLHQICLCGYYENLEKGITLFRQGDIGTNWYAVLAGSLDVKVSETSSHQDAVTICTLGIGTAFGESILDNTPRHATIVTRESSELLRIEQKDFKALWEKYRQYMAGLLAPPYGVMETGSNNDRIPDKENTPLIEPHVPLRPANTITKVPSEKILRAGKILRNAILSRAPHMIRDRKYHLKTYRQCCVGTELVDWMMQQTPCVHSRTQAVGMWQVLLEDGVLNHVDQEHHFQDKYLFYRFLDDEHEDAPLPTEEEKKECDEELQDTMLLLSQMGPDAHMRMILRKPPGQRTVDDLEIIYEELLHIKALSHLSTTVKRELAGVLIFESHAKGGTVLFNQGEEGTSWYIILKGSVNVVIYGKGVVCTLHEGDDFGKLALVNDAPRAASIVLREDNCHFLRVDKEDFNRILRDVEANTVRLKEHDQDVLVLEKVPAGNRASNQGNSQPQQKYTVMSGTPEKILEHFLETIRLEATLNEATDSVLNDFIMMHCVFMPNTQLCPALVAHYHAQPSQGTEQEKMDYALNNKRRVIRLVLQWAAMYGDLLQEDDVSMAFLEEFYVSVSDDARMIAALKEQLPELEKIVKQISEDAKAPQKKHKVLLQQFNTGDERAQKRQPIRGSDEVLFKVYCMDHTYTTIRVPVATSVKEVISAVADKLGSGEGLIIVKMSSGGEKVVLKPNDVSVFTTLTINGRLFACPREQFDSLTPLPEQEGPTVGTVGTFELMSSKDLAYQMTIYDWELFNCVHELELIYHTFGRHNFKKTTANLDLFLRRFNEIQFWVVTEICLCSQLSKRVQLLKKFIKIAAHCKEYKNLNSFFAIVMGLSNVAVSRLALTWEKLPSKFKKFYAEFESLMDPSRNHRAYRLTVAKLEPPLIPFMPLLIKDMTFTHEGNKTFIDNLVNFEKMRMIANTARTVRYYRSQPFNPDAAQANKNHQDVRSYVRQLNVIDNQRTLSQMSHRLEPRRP
# Sequence of Rap guanine nucleotide exchange factor 3 (Homo sapiens) (O95398 whole entry, looked up): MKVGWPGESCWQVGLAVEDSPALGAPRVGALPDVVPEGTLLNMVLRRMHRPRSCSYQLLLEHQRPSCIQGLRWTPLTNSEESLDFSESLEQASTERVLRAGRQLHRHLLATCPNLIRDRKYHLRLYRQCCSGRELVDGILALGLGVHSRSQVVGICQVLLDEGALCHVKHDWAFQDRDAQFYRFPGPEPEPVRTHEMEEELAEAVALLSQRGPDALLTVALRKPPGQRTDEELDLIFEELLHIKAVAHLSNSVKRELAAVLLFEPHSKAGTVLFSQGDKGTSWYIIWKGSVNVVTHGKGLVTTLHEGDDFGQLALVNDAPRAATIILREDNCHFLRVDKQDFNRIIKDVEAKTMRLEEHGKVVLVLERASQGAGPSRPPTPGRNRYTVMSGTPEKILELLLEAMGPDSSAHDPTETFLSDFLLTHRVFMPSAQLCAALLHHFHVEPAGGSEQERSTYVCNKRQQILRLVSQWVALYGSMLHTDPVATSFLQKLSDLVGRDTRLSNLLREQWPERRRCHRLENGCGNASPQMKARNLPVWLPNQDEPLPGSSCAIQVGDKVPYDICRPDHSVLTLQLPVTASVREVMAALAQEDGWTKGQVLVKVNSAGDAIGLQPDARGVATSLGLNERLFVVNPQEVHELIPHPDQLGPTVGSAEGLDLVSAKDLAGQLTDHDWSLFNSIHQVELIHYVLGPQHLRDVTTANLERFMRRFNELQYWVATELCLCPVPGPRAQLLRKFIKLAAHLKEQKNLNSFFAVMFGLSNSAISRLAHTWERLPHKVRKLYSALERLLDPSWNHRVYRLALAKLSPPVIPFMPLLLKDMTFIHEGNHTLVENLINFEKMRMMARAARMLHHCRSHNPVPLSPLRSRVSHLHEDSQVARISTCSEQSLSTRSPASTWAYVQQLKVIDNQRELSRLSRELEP
SMILES,Potency [1],Potency [2],Potency [3],Potency [4],Potency [5],Potency [6],activation [3],"activity change, negative = inhibition [5]",activation [6],outcome [4]
COC(=O)c1ccc(NC(=O)CCOc2ccccc2)cc1,inactive,inactive,inactive,inactive,inactive,inactive,–,–,–,–
N#Cc1cc(C(=O)c2ccccc2O)cn(-c2nccs2)c1=O,inactive,112 µM (active),100 µM (active),47.8 µM (active),inactive,39.8 µM (active),–,–,–,–
COc1cccc(C(c2nnnn2-c2c(C)cccc2C)N2CCN(C/C=C/c3ccccc3)CC2)c1OC (stereo unspecified),inactive,inactive,inactive,inactive,inactive,inactive,–,–,–,–
CCCCC(=O)N(c1ccc(C(=O)O)cc1)c1nc(-c2ccc(Cl)cc2)c(CC)s1,50.1 µM (active),inactive,–,inactive,–,–,"5.89% [at 17.1 µM, percent relative to cAMP agonist control]",-5.84% [at 30.8 µM],19.6% [at 30.8 µM],–
CC1Cc2cc(/C=C3/SC(=S)NC3=O)ccc2O1 (stereo unspecified),30.1 µM (active),inactive,inactive,inactive,inactive,–,–,–,–,–
CC1CCCCC1Nc1nc2ccc(Cl)cc2n2cnnc12 (stereo unspecified),inactive,inactive,inactive,inactive,inactive,inactive,–,–,–,–
CCOc1ccc(NC(=O)CN(C)C(=O)c2cc3c(s2)CCC3)cc1OCC,37.9 µM (active),inactive,inactive,inactive,inactive,inactive,–,–,–,–
Cc1onc(-c2c(F)cccc2Cl)c1C(=O)Oc1ccccc1,inactive,inactive,–,inactive,–,–,"1.99% [at 17.1 µM, percent relative to cAMP agonist control]",-3.3% [at 30.8 µM],7.91% [at 30.8 µM],–
COc1ccc(C(=O)Nc2ccc(-c3cc4ccccc4oc3=O)c(C)c2)cc1Br,inactive,inactive,inactive,inactive,inactive,–,–,–,–,–
C#CCOc1ccc(/C=C2/C(=O)N(c3cccc(C(=O)O)c3)N=C2C)cc1OC,inactive,inactive,–,inactive,–,–,"5.95% [at 17.1 µM, percent relative to cAMP agonist control]",6.78% [at 30.8 µM],10.5% [at 30.8 µM],–
CC(=N\NC(=O)c1ccccc1)/C(=N/O)C(=O)Nc1ccccc1,3.16 µM (active),inactive,–,inactive,–,–,"7.97% [at 17.1 µM, percent relative to cAMP agonist control]",9.03% [at 30.8 µM],27.9% [at 30.8 µM],–
CCc1nnc(NC(=O)c2cc(-c3ccco3)nc3ccccc23)s1,21.3 µM (active),inactive,inactive,inactive,inactive,inactive,–,–,–,–
CCOCCCn1c(SCC(=O)Nc2ccc(OC)cc2OC)nc2ccccc2c1=O,inactive,inactive,inactive,–,inactive,inactive,–,–,–,inactive [at 12.7 µM]
CC1CC(C)CN(C(=O)c2cccc(S(=O)(=O)Nc3cc(C(F)(F)F)ccc3Cl)c2)C1 (stereo unspecified),13.5 µM (active),inactive,inactive,inactive,inactive,inactive,–,–,–,–
O=C(CN(c1ccc(Cl)c(C(F)(F)F)c1)S(=O)(=O)c1ccccc1)N1CCc2ccccc2C1,inactive,inactive,inactive,inactive,inactive,inactive,–,–,–,–
CNC(=O)NC(=O)C(NC1CCCc2ccccc21)c1ccccc1 (stereo unspecified),inactive,inactive,inactive,47.8 µM (active),inactive,inactive,–,–,–,–
CCN(CC)c1nc(C)nc2c1sc(=S)n2C,inactive,inactive,inactive,inactive,inactive,inactive,–,–,–,–
C#Cc1ccc([C@@H]2C=C(C(=O)NCc3nc4ccccc4[nH]3)O[C@H](OCC)[C@H]2CCCO)cc1,inactive,inactive,–,inactive,–,–,"7.11% [at 17.1 µM, percent relative to cAMP agonist control]",-6.31% [at 30.8 µM],30.9% [at 30.8 µM],–
CC(=O)Nc1ccc(CNc2nc3cc(-c4ccsc4)sc3c(=O)n2C)cc1,inactive,inactive,–,inactive,–,–,"-3.78% [at 17.1 µM, percent relative to cAMP agonist control]",16% [at 30.8 µM],36.9% [at 30.8 µM],–
CCN1/C(=C/c2ccc3cc(C)ccc3[n+]2CC)Sc2ccccc21,75.7 µM (active),inactive,inactive,inactive,inactive,inactive,–,–,–,–
CC(OC(=O)CCN1C(=O)C2CC=CCC2C1=O)C(=O)Nc1cccc(C#N)c1 (stereo unspecified),inactive,inactive,–,inactive,–,–,"3.57% [at 17.1 µM, percent relative to cAMP agonist control]",-8.99% [at 30.8 µM],3.18% [at 30.8 µM],–
c1ccc(OCCCn2ccnc2)cc1,inactive,inactive,inactive,inactive,inactive,inactive,–,–,–,–

SMILES,Potency [1],Potency [2],Potency [3],Potency [4],Potency [5],Potency [6],activation [3],"activity change, negative = inhibition [5]",activation [6],outcome [4]
O=C(N/N=C/c1cn(-c2ccccc2)nc1-c1cccnc1)c1ccccc1,inactive,inactive,–,inactive,–,–,"6.58% [at 17.1 µM, percent relative to cAMP agonist control]",-17.7% [at 30.8 µM],18.8% [at 30.8 µM],–
COc1ccc(C2c3c(ncn(CCCO)c3=N)Oc3ccc4ccccc4c32)cc1 (stereo unspecified),inactive,inactive,–,inactive,–,–,"3.99% [at 17.1 µM, percent relative to cAMP agonist control]",0.394% [at 30.8 µM],22.2% [at 30.8 µM],–
COc1cc(/C=C2\SC(=O)N(CC(=O)Nc3cccc(C)c3)C2=O)cc([N+](=O)[O-])c1O,19 µM (active),inactive,inactive,47.8 µM (active),inactive,inactive,–,–,–,–
Cc1ccc(S(=O)(=O)N2[C@@H](c3ccc(Cl)cc3)C(C(=O)O)=CC[C@H]2c2ccc(C(C)C)cc2)cc1,42.6 µM (active),inactive,inactive,inactive,inactive,inactive,–,–,–,–
S=C(NCCCN1CCOCC1)Nc1cccc(-c2nnc3n2CCCCC3)c1,inactive,inactive,inactive,inactive,inactive,inactive,–,–,–,–
COc1cc(Cl)c(C)cc1NC(=O)c1ccc(CN2C(=O)CCn3nc(C)cc32)cc1,inactive,inactive,inactive,inactive,inactive,inactive,–,–,–,–
COc1ccc(S(=O)(=O)N2CCCC2)cc1C(C)C,inactive,inactive,–,inactive,–,–,"-3.36% [at 17.1 µM, percent relative to cAMP agonist control]",-3.04% [at 30.8 µM],2.24% [at 30.8 µM],–
CCc1cccc(C)c1NC(=O)c1cc2ccccc2o1,inactive,inactive,inactive,inactive,inactive,inactive,–,–,–,–
CCc1cc(C(=O)c2ccc(OC)cc2)c(NC(=O)CC(C)(C)CC(=O)O)s1,inactive,inactive,inactive,inactive,inactive,inactive,–,–,–,–
CC(=O)c1c(C(C)=O)c(C)n(-c2nc(-c3ccccc3)c(C)s2)c1C,inactive,inactive,inactive,inactive,inactive,inactive,–,–,–,–
CC(C)CNC(=O)c1c(-c2ccccc2)c(-c2ccccc2)nn(C)c1=O,inactive,inactive,inactive,–,inactive,inactive,–,–,–,inactive [at 12.7 µM]
COc1cccc(/C(=N/O)C2CC2c2ccc(Cl)cc2)c1 (stereo unspecified),inactive,inactive,–,inactive,–,–,"1.73% [at 17.1 µM, percent relative to cAMP agonist control]",-11.7% [at 30.8 µM],9.41% [at 30.8 µM],–
COC(=O)CSc1nc2c(c(=O)n(C)c(=O)n2C)n1CCCc1ccccc1,inactive,inactive,–,inactive,–,–,"4.31% [at 17.1 µM, percent relative to cAMP agonist control]",-3.64% [at 30.8 µM],0.96% [at 30.8 µM],–
O=C(c1ccccc1)c1nn(-c2ccccc2)c(=O)cc1-c1ccccc1,inactive,inactive,inactive,inactive,inactive,inactive,–,–,–,–
CC1=NN(c2nc(-c3ccc(Cl)cc3)cs2)C(=O)C1,25.1 µM (active),inactive,–,inactive,–,–,"4.56% [at 17.1 µM, percent relative to cAMP agonist control]",-0.482% [at 30.8 µM],11% [at 30.8 µM],–
Cc1ccc(C(=O)ONc2ccc(N=NC(=O)c3ccccc3O)cc2)cc1,7.57 µM (active),inactive,inactive,inactive,inactive,inactive,–,–,–,–
CN1CCN(C(c2ccccc2Cl)c2sc3nc(-c4ccco4)nn3c2O)CC1 (stereo unspecified),inactive,inactive,inactive,–,inactive,inactive,–,–,–,inactive [at 12.7 µM]
Cc1nc(N)sc1C(=O)N1N=N1,inactive,inactive,inactive,inactive,inactive,inactive,–,–,–,–
OC1C2CN3CCN(C2)CC1(Cc1ccccc1)C3 (stereo unspecified),inactive,inactive,–,inactive,–,–,"3.83% [at 17.1 µM, percent relative to cAMP agonist control]",-12.7% [at 30.8 µM],28.2% [at 30.8 µM],–
O=C(COc1ccc(F)cc1)Nc1nccs1,inactive,inactive,inactive,inactive,inactive,inactive,–,–,–,–
COc1cc(/C=C2\SC(=O)NC2=O)ccc1Oc1ccc([N+](=O)[O-])cc1[N+](=O)[O-],42.6 µM (active),inactive,inactive,inactive,inactive,inactive,–,–,–,–
